Assay results as given in the supplement of paper PMC11732987, “Enantioselective OTUD7B fragment discovery through chemoproteomics screening and high-throughput optimisation” (Communications Chemistry, 2025).

What was measured:
Experiment in all cases: log2 ratio of Biotin-Ahx-Ub-VS probe labelling (fragment/DMSO); higher = less target engagement (more negative = stronger competition), active = hit call of the paper (q ≤ 0.05, log2 ratio ≤ -1)
Conditions in all cases: compound concentration: 200 uM; treatment time: 3 h
[1] = target: T1, USP19 (UniProt O94966)
T1 sequence (whole entry): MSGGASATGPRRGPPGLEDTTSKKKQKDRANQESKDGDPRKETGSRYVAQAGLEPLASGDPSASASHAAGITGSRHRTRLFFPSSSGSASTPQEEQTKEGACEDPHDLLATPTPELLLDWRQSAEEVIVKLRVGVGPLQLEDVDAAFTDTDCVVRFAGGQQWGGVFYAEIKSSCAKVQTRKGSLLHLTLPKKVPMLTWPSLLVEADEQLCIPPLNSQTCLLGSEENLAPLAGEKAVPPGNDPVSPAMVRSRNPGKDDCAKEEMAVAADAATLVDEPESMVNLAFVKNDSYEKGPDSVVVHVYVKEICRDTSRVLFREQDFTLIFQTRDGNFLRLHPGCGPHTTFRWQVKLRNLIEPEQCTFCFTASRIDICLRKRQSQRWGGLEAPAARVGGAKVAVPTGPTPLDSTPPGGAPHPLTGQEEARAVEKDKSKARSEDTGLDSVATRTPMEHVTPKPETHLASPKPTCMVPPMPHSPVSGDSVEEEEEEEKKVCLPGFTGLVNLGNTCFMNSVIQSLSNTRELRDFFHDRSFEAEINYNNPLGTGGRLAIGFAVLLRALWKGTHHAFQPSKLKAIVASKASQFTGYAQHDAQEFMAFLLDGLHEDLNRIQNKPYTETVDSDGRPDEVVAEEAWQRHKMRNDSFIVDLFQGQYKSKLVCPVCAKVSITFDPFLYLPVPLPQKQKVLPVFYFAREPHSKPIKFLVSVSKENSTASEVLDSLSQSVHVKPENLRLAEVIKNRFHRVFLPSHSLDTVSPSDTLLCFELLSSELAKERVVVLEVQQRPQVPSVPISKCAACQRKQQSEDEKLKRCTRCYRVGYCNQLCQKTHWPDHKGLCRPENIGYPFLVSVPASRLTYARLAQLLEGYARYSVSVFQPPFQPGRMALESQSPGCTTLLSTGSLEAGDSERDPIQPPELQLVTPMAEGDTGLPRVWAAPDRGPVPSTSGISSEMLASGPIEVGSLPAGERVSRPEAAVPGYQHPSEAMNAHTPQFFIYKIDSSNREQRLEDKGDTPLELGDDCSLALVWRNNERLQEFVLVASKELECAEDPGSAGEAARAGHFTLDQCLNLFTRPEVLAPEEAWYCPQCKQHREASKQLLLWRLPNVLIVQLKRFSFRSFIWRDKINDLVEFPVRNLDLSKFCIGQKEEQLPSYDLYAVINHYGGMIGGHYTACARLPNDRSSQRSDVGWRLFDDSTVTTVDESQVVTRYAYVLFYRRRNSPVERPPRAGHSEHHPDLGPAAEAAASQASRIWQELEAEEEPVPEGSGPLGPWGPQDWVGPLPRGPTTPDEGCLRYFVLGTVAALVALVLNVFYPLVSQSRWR
How it was run: (§1)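 Triplicate samples of HEK293T lysate, 495 µg each, received fragment at 200 µM or vehicle for 3 h, followed by Biotin-Ahx-Ub-VS (0.5 µM final) for 1 h. After NeutrAvidin enrichment of labelled DUBs and LysC/trypsin digestion, peptides were run by diaPASEF LC-MS/MS. The values are average log2 fragment/vehicle ratios from global-median-normalised Spectronaut label-free quantities, tested by unpaired t-test on proteins having ≥2 unique peptides.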

[2] = target: USP24 (UniProt Q9UPU5)
Chain of USP24 (Q9UPU5 whole entry): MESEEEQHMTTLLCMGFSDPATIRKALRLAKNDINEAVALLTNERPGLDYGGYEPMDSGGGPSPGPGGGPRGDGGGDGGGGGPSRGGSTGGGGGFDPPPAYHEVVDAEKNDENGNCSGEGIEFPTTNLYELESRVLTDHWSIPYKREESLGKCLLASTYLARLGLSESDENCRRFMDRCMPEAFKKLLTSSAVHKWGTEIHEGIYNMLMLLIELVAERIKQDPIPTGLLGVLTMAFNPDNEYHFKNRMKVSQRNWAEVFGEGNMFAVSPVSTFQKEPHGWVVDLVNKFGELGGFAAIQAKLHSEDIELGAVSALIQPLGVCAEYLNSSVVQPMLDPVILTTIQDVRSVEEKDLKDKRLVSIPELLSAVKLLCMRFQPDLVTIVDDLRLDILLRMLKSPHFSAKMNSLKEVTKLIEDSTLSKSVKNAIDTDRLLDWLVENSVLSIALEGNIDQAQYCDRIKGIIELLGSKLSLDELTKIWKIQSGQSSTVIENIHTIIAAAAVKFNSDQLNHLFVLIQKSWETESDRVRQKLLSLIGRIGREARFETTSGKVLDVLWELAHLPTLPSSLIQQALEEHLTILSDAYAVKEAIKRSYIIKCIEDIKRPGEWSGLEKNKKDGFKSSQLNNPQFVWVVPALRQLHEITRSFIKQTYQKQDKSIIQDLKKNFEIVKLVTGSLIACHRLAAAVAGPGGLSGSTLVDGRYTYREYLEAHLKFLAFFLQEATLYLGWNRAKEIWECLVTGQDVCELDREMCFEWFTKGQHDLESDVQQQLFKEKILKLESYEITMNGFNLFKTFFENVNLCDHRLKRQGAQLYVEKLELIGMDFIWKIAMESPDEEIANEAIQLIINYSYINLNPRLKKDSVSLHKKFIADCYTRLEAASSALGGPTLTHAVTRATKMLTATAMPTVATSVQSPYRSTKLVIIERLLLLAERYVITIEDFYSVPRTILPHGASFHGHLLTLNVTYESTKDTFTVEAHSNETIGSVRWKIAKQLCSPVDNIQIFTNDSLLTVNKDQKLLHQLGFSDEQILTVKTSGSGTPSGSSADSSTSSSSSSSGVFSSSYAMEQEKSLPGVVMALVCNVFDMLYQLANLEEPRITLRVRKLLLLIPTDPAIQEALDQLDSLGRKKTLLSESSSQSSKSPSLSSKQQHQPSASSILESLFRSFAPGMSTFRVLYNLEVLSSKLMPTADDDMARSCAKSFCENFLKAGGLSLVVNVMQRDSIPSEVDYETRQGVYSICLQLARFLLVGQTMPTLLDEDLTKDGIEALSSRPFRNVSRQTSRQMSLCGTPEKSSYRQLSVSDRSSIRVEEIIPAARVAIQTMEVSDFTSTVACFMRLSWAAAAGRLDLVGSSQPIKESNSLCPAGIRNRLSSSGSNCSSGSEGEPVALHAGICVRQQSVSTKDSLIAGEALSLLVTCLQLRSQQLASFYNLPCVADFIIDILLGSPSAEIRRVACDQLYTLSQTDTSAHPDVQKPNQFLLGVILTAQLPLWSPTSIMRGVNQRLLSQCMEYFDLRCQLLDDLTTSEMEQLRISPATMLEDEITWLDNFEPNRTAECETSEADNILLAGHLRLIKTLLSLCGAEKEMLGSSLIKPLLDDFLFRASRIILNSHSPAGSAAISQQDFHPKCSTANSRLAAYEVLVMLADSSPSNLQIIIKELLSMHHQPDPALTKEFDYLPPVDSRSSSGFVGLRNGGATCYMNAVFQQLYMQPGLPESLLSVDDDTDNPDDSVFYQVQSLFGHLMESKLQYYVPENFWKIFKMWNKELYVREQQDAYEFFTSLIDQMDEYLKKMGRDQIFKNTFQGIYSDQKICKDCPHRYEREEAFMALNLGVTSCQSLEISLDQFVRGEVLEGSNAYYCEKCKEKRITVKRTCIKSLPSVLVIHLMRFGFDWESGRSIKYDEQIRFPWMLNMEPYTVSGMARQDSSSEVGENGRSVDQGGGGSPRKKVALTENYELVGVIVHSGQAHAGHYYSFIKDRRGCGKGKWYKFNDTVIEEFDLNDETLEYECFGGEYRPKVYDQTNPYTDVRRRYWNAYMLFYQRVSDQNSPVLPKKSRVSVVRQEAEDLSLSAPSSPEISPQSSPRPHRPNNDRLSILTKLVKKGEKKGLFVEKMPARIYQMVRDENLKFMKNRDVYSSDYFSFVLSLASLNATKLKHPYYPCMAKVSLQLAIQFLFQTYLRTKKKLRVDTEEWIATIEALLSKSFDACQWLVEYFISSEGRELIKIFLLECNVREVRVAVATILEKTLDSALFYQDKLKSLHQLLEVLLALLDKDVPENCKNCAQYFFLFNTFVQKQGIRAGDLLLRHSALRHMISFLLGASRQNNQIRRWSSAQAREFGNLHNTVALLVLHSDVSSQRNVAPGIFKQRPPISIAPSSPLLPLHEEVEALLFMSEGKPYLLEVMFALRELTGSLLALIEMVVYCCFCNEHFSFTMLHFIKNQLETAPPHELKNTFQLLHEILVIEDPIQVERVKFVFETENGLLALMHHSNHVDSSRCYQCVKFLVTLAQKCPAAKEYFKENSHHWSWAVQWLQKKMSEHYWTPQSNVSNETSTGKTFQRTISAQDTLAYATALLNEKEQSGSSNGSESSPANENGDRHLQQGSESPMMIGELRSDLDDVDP
How it was run: as §1

[3] = target: T2, USP25 (UniProt Q9UHP3)
T2 sequence (whole entry): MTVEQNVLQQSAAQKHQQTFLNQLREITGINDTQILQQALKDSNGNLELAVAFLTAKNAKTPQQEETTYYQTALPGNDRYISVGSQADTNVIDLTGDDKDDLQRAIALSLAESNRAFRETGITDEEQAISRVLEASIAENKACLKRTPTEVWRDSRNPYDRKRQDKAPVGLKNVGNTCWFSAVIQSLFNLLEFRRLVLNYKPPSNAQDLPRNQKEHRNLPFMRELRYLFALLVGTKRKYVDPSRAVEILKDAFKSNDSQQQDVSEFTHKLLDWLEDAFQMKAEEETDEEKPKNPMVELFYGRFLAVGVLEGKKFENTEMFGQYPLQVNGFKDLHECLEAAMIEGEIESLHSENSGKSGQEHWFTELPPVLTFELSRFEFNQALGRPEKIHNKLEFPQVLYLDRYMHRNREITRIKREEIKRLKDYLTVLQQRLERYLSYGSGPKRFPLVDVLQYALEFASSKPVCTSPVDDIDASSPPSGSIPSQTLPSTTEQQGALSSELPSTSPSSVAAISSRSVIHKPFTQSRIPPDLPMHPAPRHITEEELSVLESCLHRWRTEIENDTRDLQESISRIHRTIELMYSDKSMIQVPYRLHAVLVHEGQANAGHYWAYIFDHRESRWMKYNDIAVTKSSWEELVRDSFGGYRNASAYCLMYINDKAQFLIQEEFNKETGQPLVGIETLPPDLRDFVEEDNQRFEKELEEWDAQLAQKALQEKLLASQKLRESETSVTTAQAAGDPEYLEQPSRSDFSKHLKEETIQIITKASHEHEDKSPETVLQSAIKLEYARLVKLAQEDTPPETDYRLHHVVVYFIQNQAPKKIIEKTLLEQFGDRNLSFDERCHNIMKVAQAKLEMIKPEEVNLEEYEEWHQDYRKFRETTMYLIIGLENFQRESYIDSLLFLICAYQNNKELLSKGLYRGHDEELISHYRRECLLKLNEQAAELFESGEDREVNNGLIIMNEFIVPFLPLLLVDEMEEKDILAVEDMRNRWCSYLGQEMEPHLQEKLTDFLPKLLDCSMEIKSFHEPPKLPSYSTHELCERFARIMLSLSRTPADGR
How it was run: as §1

[4] = target: T3, USP28 (UniProt Q96RU2)
T3 sequence (whole entry): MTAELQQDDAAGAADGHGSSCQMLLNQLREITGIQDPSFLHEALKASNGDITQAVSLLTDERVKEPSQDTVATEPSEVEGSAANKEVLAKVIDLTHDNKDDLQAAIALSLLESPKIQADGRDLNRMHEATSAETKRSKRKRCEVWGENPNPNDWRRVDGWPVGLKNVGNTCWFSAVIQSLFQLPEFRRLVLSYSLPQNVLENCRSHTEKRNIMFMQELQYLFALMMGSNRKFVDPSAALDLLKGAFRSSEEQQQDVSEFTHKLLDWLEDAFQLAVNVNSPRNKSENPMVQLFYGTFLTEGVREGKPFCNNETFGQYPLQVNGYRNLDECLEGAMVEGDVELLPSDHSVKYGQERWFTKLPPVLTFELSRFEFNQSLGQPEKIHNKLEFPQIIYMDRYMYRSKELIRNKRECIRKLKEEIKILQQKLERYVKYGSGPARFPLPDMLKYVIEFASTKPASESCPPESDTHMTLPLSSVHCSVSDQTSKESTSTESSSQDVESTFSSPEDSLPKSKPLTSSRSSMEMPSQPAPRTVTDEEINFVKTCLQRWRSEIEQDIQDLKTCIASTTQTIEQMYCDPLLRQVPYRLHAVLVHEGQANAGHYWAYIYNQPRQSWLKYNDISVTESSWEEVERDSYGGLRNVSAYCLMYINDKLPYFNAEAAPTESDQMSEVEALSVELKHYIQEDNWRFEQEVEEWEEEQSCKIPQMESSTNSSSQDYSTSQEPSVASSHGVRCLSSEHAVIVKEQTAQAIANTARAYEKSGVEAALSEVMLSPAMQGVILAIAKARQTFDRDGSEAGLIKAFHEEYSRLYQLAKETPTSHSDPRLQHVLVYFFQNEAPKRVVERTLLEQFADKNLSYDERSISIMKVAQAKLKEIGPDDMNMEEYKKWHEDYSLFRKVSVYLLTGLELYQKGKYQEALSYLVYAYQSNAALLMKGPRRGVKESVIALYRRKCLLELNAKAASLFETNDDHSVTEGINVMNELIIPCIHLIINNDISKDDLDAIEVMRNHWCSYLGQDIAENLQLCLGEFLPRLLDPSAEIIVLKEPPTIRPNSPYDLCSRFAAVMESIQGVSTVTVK
How it was run: as §1

Measured: log2 ratio of Biotin-Ahx-Ub-VS probe labelling

C[C@@H](NC(=O)CCl)c1cccc(C#N)c1
inactive: [1] -0.157 | [2] -0.254 | [3] -0.569 | [4] -0.723
